The values below come from PubChem BioAssay (NCI).

Assay [1] can be described thus: NCI Yeast Anticancer Drug Screen. Data for the rad50 strain (AID 155).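 Also: 0% = growth of vehicle-only cultures of the same strain.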 Conditions: S. cerevisiae rad50 strain growth inhibition; at 50.0 µM; hits give high values. Summed up: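 Compounds were tested on a yeast strain with an engineered DNA damage repair alteration; the reported value is growth inhibition normalised to vehicle treatment.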
A short description of assay [2]: NCI Yeast Anticancer Drug Screen. Data for the mec2-1 strain (AID 157). Conditions: S. cerevisiae mec2-1 strain, at 50.0 µM, hits give high values. Summed up:
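Cells of the genetically defined mec2-1 yeast strain are incubated with test compound. Inhibition of growth is calculated against vehicle-treated controls.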

A short description of assay [3]: NCI Yeast Anticancer Drug Screen. Data for the sgs1 mgt1 strain (AID 161).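 Also: 0% = growth of cultures given vehicle only.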 Conditions: S. cerevisiae sgs1 mgt1 strain, at 50.0 µM, hits give high values. Summed up: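 Read-out: growth inhibition vs vehicle controls. Cells: mutant yeast strain deficient in DNA damage repair.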
A short description of assay [4]: NCI Yeast Anticancer Drug Screen. Data for the cln2 rad14 strain (AID 165).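 Also: 0% = growth equal to vehicle treated cultures.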 As to conditions: S. cerevisiae cln2 rad14 strain, at 50.0 µM, hits give high values. The method in brief: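 The screen exposed genetically defined yeast (cln2 rad14) to test compounds and scored growth inhibition relative to vehicle-treated controls.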
A short description of assay [5]: NCI Yeast Anticancer Drug Screen. Data for the mlh1 rad18 strain (AID 175). As to conditions: S. cerevisiae mlh1 rad18 strain growth inhibition; at 50.0 µM; hits give high values. Summed up:
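Compound-treated yeast growth, normalised to vehicle controls. Strain bears defined DNA repair mutations.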

A short description of assay [6]: NCI Yeast Anticancer Drug Screen. Data for the bub3 strain (AID 167). As to conditions: S. cerevisiae bub3 mutant strain, at 50.0 µM, hits give high values. The method in brief:
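Growth of a checkpoint-deficient yeast mutant is measured after compound exposure. Values represent inhibition relative to vehicle.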

Compounds without any hit were thinned out: in the full panel of roughly 79,000, 15% have a hit. Values without a mark were called inactive. Activity calls are given as the source filed them. Rule as the data show it: active = growth inhibition above about 70%; inactive = the rest.

Turning to `N#Cc1nc(COCc2ccccc2)oc1N`, the growth inhibition in assay [1] was -19.9%; in assay [2] it was -12.5%; in assay [3] it was -5.45%; in assay [4], 1.75%; in assay [5], -10.9%.
The matching figures for `N#CCCC(CC#N)C1([N+](=O)[O-])CCCCC1` (stereo unspecified): 23.8%, 29.2%, 7.85%, 53.1% and 3.55%.
In the case of `CCCCCCCCCCNCC(=O)O`, the growth inhibition in assay [1] was -11.1%; in assay [2] it was -16.6%; in assay [3] it was -1.65%; in assay [4] it was -7.6%; in assay [5], -8.95%.
The matching figures for `COc1nc(NC2OC(COC(C)=O)C(OC(C)=O)C(OC(C)=O)C2OC(C)=O)c(C(=O)CCl)c(=O)[nH]1` (stereo unspecified): 3.75%, 6.5%, 8.45%, -0.4% and 13.7%.
The matching figures for `CN(C)CCSc1nc2ccccc2o1`: 12.2%, 20.8%, 27.7%, 21.1% and 32.9%.
For the compound `CC(=O)OC1CCC2(C)C3C/C(=N\O)C4(C)C(C(C)OC(C)=O)CCC4C3CCC2(C)C1` (stereo unspecified), the growth inhibition in assay [1] is 95.3% (active); in assay [2] it was 96.7% (active); in assay [3], 96% (active); in assay [4], 91.8% (active); in assay [5], 95.9% (active).
The matching figures for `CCOC(=O)c1c(/C=N\Nc2ccccc2)nc2ccccc2c1-c1ccccc1`: 11.7%, 0.6%, -2.9%, -6.5% and -7.4%.
The matching figures for `CC(=O)OC(C)(C)c1ccc2c(c1)C(=O)C[C@@H]1[C@](C)(C#N)CCC[C@]21C`: 46.6%, 0.3%, -2.75%, -5.35% and 35.5%.
Turning to `CCOC(=O)N1N=C(c2ccccc2)OC2(N3CCCC3)CCC(C(C)(C)C)CC12` (stereo unspecified), the growth inhibition in assay [1] is 11.1%; in assay [2], 10.6%; in assay [3], 9.4%; in assay [4], -4.5%; in assay [5] it was 27.9%.
The matching figures for `O=C(SCSC(=O)c1ccccc1)c1ccccc1`: -11.3%, 10.9%, -4.75%, -18.5% and 2%.
`O=C(O)CNC(=O)NC(Cc1ccccc1)C(=O)O` (stereo unspecified): the growth inhibition is 9.1% in assay [1]; 12.4% in assay [2]; -0.45% in assay [3]; 71.5% (active) in assay [4]; 18.6% in assay [6]; 8% in assay [5].
With `FC1=C2C3CCC(C3)C2C1(F)F` (stereo unspecified), the growth inhibition was 12.1% in assay [1]; 4.1% in assay [2]; 20.1% in assay [3]; 16.9% in assay [4]; 17.1% in assay [5].
The matching figures for `[Cu+2].[O-]C1c2c(ccc3ccccc23)-c2ccccc2C1N=Nc1ccccc1.[O-]c1c(N=Nc2ccccc2)c2ccccc2c2ccc3ccccc3c12` (stereo unspecified): -19.1%, -20.7%, -7.8%, -20.4% and -20.2%.
The matching figures for `CCCCCCC(=O)O`: 0.75%, -16.4%, -4.85%, -30.3% and 9.9%.
The matching figures for `O=C1Nc2ccc3[nH]ncc3c2C1=O`: 11.7%, -0.65%, -2.45%, -11.8% and 7.6%.
On to `CC(=O)Nc1ccc(F)c(N)c1`, for which the growth inhibition in assay [1] was -3.2%; in assay [2], -13.2%; in assay [3], 8.7%; in assay [4], -11.9%; in assay [5], 15.1%.
The matching figures for `O=c1[nH]c2cc(Cl)ccc2nc1/C=C(\O)c1ccccc1O`: 3.35%, -13.3%, -11.2%, -8.4% and -0.8%.
For `CCCCCNC(=O)c1ccc(C)cc1`, the growth inhibition in assay [1] was 2.5%; in assay [2], -4.15%; in assay [3], 1.05%; in assay [4], -12.6%; in assay [5], -70%.
On to `Oc1ccc(Oc2cc3c(cc2Oc2ccc(O)cc2)-c2nc-3nc3[nH]c(nc4nc(nc5[nH]c(n2)c2cc(Oc6ccc(O)cc6)c(Oc6ccc(O)cc6)cc52)-c2cc(Oc5ccc(O)cc5)c(Oc5ccc(O)cc5)cc2-4)c2cc(Oc4ccc(O)cc4)c(Oc4ccc(O)cc4)cc32)cc1`, for which the growth inhibition in assay [1] was -94.7%; in assay [2], -56.7%; in assay [3] it was -119%; in assay [4] it was -99.7%; in assay [5], -104%.
The matching figures for `CCN(CC)c1ccc(N=C2C=C(C(=O)Nc3ccccc3)C(=O)c3ccccc32)cc1`: -10.9%, -40.3%, -14.4%, 6.25% and -21.4%.
With `CCCCOC(=O)CNC(=O)c1ccc(C)c(OCc2ccccc2)c1[N+](=O)[O-]`, the growth inhibition in assay [1] is 0.5%; in assay [2], -6.1%; in assay [3], 6.1%; in assay [4], -19.6%; in assay [5], -17.6%.
On to `CC12CC(=O)C3C(CCC4CC(OS(=O)(=O)O)CCC43C)C1CC1OC(=O)C=C12` (stereo unspecified), for which the growth inhibition in assay [1] was 18.2%; in assay [2], -8.75%; in assay [3] it was -5.85%; in assay [4], 15.9%; in assay [5], 25.6%.
For `CC(C)CCNCCCCCCl`, the growth inhibition is 62.5% in assay [1]; 37.3% in assay [2]; 36.7% in assay [3]; 36.6% in assay [4]; 67.1% in assay [5].
As to `Cn1nnn2c(-c3ccccc3)nnc12`, the growth inhibition in assay [1] was 15.4%; in assay [2] it was -2.45%; in assay [3], -5.45%; in assay [4] it was -10.8%; in assay [5], -5.3%.
